From PubChem
D1 ag: human D1 receptor agonism; 1% of 360,000 active; activation, % at 2 µM; AID 504660; HEK293 T-REx D1 cells, calcium flux, agonist mode; P21728; note: 0% is about no effect
Target sequence (P21728 whole entry, looked up): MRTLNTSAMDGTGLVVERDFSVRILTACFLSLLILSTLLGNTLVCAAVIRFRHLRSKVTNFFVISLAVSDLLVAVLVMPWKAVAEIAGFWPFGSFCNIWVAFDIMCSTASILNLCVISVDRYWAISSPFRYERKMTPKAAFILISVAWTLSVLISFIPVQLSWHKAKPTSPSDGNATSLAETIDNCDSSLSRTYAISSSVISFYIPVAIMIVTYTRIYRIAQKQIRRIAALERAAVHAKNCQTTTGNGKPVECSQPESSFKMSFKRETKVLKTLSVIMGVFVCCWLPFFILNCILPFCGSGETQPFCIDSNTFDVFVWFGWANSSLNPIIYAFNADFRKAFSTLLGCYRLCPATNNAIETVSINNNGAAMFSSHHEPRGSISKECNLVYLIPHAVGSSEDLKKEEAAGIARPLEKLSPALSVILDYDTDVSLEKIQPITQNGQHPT
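Agonism was scored from calcium flux recorded over 180 s (1 read/s) after pintool compound addition, following a 10-cycle baseline. Cells were inducible force-coupled HEK293 TREx D1, plated overnight at 30 C and loaded with no-wash calcium dye.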
D1 antag: blocks dopamine activation of the human D1 receptor; activity change, negative = inhibition, % at 10 µM; P21728; 3.2% of 360,000 active; AID 504652; HEK293 TREx D1 cells, calcium flux, dopamine EC80; hits give low values; in the data active = activity change below about -30%; note: % is set by controls: 0 for no effect and ±100 for the full control effect
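Tetracycline-induced HEK293 Trex D1 cells, force-coupled to calcium, dye-loaded; compounds added and read 180 s, then EC80 dopamine added and calcium flux tracked kinetically another 180 s.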
TRHR agonist: activates the human TRH receptor; P34981; TRHR cells, calcium flux fluo-8, FDSS agonist mode; activation, % at 2 µM; 0.18% of 360,000 active; note: 0% is about no effect
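TRHR-expressing cells loaded with fluo-8 calcium dye; 23 nL library compound pin-transferred, kinetic FDSS fluorescence (Ex 480/Em 530) recorded about 180 s for agonist-induced calcium release, before a 10 nM TRH EC20 addition for potentiator mode.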
TRHR PAM: allosterically enhances the human TRH receptor. P34981. enhancement, % at 2 µM. 0.66% of 360,000 active. TRHR cells, fluo-8 calcium fluorescence, EC20 TRH enhancement; in the data active = enhancement above about 30%; note: 0% is about no effect
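Enhancer read-out: after compound pinning and an initial kinetic agonist-mode read, an EC20 of TRH (10 nM final) was injected and fluo-8 calcium signal (Ex 480/Em 530) followed at 1 s/cycle for 100 cycles in TRHR-expressing cells.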
D1 PAM: enhances dopamine response at the human D1 receptor; 0.036% of 360,000 active; AID 504651; potentiation, % at 10 µM; HEK293 TREx D1 cells, calcium flux, dopamine EC20 potentiation; in the data active = potentiation above about 30%; note: 0% is about no effect
Active calls of the source: *. This is a sample that favours compounds with a hit; in the whole collection about 4.7% have one here. Cut-off read from the data, not from the text of the source, unless noted: active = activation above about 30%; inactive = the rest.

For CCOc1ccccc1CNC(=O)c1ccc2c(c1)nc1n2CCCCC1 the results were D1 ag -0.6, D1 antag -12.2, TRHR agonist -0.8, TRHR PAM -3.1 and D1 PAM 3.2.
For COc1ccc(NC(=O)c2nnn(Cc3ccccc3C)c2N)c(OC)c1 the results were D1 ag 5.4, D1 antag -0.2, TRHR agonist 1.2, TRHR PAM 5.8 and D1 PAM 0.6.
`CCCN(CCC)S(=O)(=O)c1ccc(C(=O)OCCN2C(=O)c3cccc4c(N5CCOCC5)ccc(c34)C2=O)cc1` gave D1 ag 113.2*, D1 antag -16.3, TRHR agonist 20.5, TRHR PAM -0.3 and D1 PAM 1.4.
For COc1cccc(NC(=O)C2CCN(c3ccc(Sc4ccc(C)cc4)nn3)CC2)c1 the results were D1 ag 1.9, D1 antag -2.0, TRHR agonist 0.1, TRHR PAM 11.9 and D1 PAM 0.6.
Screening Cn1nc(C(=O)NC2CCCC2)c2ccccc2c1=O returned D1 ag 0.8, D1 antag 11.8, TRHR agonist 0.1, TRHR PAM -8.2 and D1 PAM -9.4.
Screening CCC(C)(C(=O)NC1CCCC1)N(C(=O)c1cnccn1)c1ccccc1 (configuration not stated) returned D1 ag 4.8, D1 antag -45.1*, TRHR agonist 0.5, TRHR PAM -0.8 and D1 PAM -4.7.
Screening CCCCCCOc1ccc(/C(C)=N/NC2=NCCN2)cc1 returned D1 ag 39.1*, D1 antag 25.6, TRHR agonist 0.3, TRHR PAM 3.9 and D1 PAM -5.2.
`CCOC(=O)C1CCCN(C(=O)c2cc3cc(Br)ccc3oc2=O)C1` (configuration not stated) gave D1 ag 1.4, D1 antag -26.4, TRHR agonist -2.1, TRHR PAM 30.7* and D1 PAM 1.6.
CC(C)CNC(=S)N1CCC(c2nc(-c3ccc(F)cc3)no2)CC1 was read as D1 ag 19.4, D1 antag -34.5*, TRHR agonist -0.2, TRHR PAM -6.4 and D1 PAM -7.8.
COC(=O)c1cnc(Oc2ccc(NC(=O)NC(=O)c3c(OC)cccc3OC)cc2)cc1C(F)(F)F was read as D1 ag 2.4, D1 antag -54.4*, TRHR agonist 1.7, TRHR PAM 3.4 and D1 PAM -10.9.
Cc1ccc(NC(=O)C(=O)NCCc2c[nH]c3ccccc23)c(C)c1 was read as D1 ag 30.2*, D1 antag 4.5, TRHR agonist 3.9, TRHR PAM 10.5 and D1 PAM 1.5.
For Cc1ccc(-c2c(C(=O)N/N=C/c3ccsc3)nnn2-c2nonc2N)cc1 the results were D1 ag 147.6*, D1 antag 110.8, TRHR agonist 0.1, TRHR PAM 18.7 and D1 PAM 9.5.
`O=C(Nc1cccn(Cc2ccccc2)c1=O)NC1CCCCC1` gave D1 ag 3.1, D1 antag 4.3, TRHR agonist -0.1, TRHR PAM -7.2 and D1 PAM -7.5.
Cc1csc(NC(=O)c2cc3c(s2)-c2ccccc2OC3)n1 was read as D1 ag 3.0, D1 antag -8.7, TRHR agonist -0.1, TRHR PAM 3.0 and D1 PAM 3.0.
`Cc1cccc(C)c1OCC(=O)Nc1c(C)nn(C)c1C` gave D1 ag 1.6, D1 antag 0.2, TRHR agonist 1.1, TRHR PAM -7.8 and D1 PAM -2.2.
Screening CCOC(=O)C1=C(O)/C(=C/c2ccccn2)SC1=Nc1ccc(Cl)cc1 returned D1 ag 1.6, D1 antag -33.5*, TRHR agonist -0.2, TRHR PAM 12.3 and D1 PAM -6.8.
CCOC(=O)c1sc(N2C(=O)c3oc4cc(C)c(C)cc4c(=O)c3C2c2ccc(C)cc2)nc1C (configuration not stated) was read as D1 ag -0.3, D1 antag -22.5, TRHR agonist -0.4, TRHR PAM 0.1 and D1 PAM -4.3.
For CC(=O)C1=C(C)NC(SCC(=O)c2ccc(F)cc2)=C(C#N)C1c1ccco1 (configuration not stated) the results were D1 ag 7.4, D1 antag -1.4, TRHR agonist 0.1, TRHR PAM 5.6 and D1 PAM -1.3.
For Cc1ccc(NC(=O)COC(=O)CCc2ccc(S(=O)(=O)N3CCOCC3)cc2)cc1F the results were D1 ag 13.9, D1 antag -30.7*, TRHR agonist -0.2, TRHR PAM -6.8 and D1 PAM -4.1.
Screening CCn1cc(C(=O)NCCCO)c(=O)c2cc(F)c(N3CCN(C)CC3)cc21 returned D1 ag 3.2, D1 antag 6.7, TRHR agonist 1.1, TRHR PAM 0.5 and D1 PAM 0.2.
Screening COc1ccccc1CNC(=O)C1CCN(C(=O)N(C)C)CC1 returned D1 ag 2.0, D1 antag -38.1*, TRHR agonist 0.4, TRHR PAM 12.5 and D1 PAM -2.2.
O=C(NCCc1ccc(Cl)cc1)c1ccc2c(c1)N(Cc1cccc(Cl)c1)C(=O)c1ccccc1S2(=O)=O was read as D1 ag 8.7, D1 antag 10.8, TRHR agonist 1.1, TRHR PAM -2.4 and D1 PAM -1.9.
`O=C(CSc1ncnc2c1oc1ccccc12)Nc1nc2ccccc2s1` gave D1 ag -1.6, D1 antag -48.2*, TRHR agonist 0.7, TRHR PAM 0.0 and D1 PAM 4.2.
Screening O=C(CSc1nc2c([nH]c3ccccc32)c(=O)n1-c1ccc(F)cc1)N1CCc2ccccc21 returned D1 ag 1.5, D1 antag -45.1*, TRHR agonist -0.3, TRHR PAM 8.9 and D1 PAM -4.0.
For COCCC(=O)N1CCC(Oc2ccc(C(=O)N3C[C@H]4CC[C@H]3C4)cc2)CC1 the results were D1 ag 2.8, D1 antag 6.5, TRHR agonist 0.6, TRHR PAM 5.1 and D1 PAM -17.2.
Screening O=C(CC(NS(=O)(=O)c1ccc(Cl)cc1)c1ccco1)NCc1ccco1 (configuration not stated) returned D1 ag 9.1, D1 antag -37.7*, TRHR agonist -1.0, TRHR PAM -4.7 and D1 PAM -4.0.
Screening O=C(c1cc2c(s1)-c1ccccc1OC2)N1CCN(c2ccc(F)cc2)CC1 returned D1 ag 1.9, D1 antag 4.0, TRHR agonist 0.4, TRHR PAM 1.6 and D1 PAM -1.1.
For COc1ccc(N2C(=O)CSC23C(=O)N(Cc2ccc(C)cc2)c2ccccc23)cc1Cl (configuration not stated) the results were D1 ag 19.7, D1 antag 1.1, TRHR agonist -0.2, TRHR PAM 2.2 and D1 PAM -1.7.
For Cc1ccc(N2CCN(C(=O)c3nn(C)c4c3CSc3ccccc3-4)CC2C)cc1 (configuration not stated) the results were D1 ag -0.6, D1 antag 5.5, TRHR agonist 0.2, TRHR PAM 0.2 and D1 PAM -0.5.
For Cc1cccc(NC(=O)C2CCN(c3nccc(C)n3)CC2)c1 the results were D1 ag 1.7, D1 antag -34.8*, TRHR agonist 0.0, TRHR PAM -4.8 and D1 PAM -9.4.
